This is an account of results in PubChem BioAssay (EPA / NIEHS).

In general, AC50 refers to the midpoint of the concentration-response curve, whichever way the signal moves.

In assay [1] the target is human Thyroid Receptor alpha (THRa1), THRA (gene 7067) (UniProt P10827). The assay can be described thus: ATG_THRa1_TRANS: Attagene TRANS-FACTORIAL HepG2 Assay for human Thyroid Receptor alpha (THRa1) (AID 2283014; active = hit-call score of the fitted dose curve at least 0.9, where 1 is the maximum). Put shortly: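 Reporter transcript induction, read by capillary electrophoresis of 6-FAM-labelled RT-PCR products, reflects activity of a transfected THRa1-Gal4 fusion in HepG2 liver cells. Cells were dosed for 24 h; activity was fitted in the positive direction against DMSO.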
human Thyroid Receptor alpha (THRa1), THRA (gene 7067), sequence (P10827 whole entry, looked up, the tested form may be a part): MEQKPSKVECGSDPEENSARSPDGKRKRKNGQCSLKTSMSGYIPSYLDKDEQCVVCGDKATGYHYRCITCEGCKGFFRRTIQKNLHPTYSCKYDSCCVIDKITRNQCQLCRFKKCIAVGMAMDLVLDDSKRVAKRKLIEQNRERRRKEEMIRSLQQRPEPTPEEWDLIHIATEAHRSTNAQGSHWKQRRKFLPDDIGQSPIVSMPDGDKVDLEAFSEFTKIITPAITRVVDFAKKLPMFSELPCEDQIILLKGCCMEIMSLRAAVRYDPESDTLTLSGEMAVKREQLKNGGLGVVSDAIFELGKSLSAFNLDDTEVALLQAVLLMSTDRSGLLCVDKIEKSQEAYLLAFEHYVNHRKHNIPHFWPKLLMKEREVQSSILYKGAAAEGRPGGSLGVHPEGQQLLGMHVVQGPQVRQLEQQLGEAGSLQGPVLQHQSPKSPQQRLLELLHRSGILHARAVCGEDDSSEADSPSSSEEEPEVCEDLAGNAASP

Assay [2] addresses human Vitamin D Receptor (VDR), VDR (gene 7421) (UniProt P11473). The assay can be described thus: ATG_VDR_TRANS: Attagene TRANS-FACTORIAL HepG2 Assay for human Vitamin D Receptor (VDR) (AID 2283022; active = hit-call score of the fitted dose curve at least 0.9, where 1 is the maximum). The essentials: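 Steps: transfect HepG2 with GAL4-UAS-driven reporter constructs; dose compounds 24 h; isolate RNA, reverse-transcribe, PCR-amplify with 6-FAM-labelled primer extension and HpaI digestion; quantify fragments by capillary electrophoresis relative to DMSO.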

Read-out in assay [3]: E-selectin (Homo sapiens) (UniProt P16581)
The assay can be described thus: BSK_3C_Eselectin: BioMAP Diversity Plus: 3C Assay for Eselectin Biomarker Activity (AID 2283015).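 As to outcome: cell surface E-selectin protein quantified by ELISA 24 h after dosing.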 Particulars: primary human endothelial cells (HUVEC); actives raise or lower the signal. The essentials: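 ELISA read-out of E-selectin on endothelial monolayers after 24 h chemical treatment. Human umbilical vein primary cells served as the system, with DMSO defining baseline activity for bidirectional fitting.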

Read-out in assay [4]: Interleukin-1 alpha (IL1a), IL1A (gene 3552)
The assay can be described thus: BSK_BE3C_IL1a: BioMAP Diversity Plus: BE3C Assay for Interleukin-1 alpha (IL1a) Biomarker Activity (AID 2283016). The note with it: primary human bronchial epithelial cells; actives raise or lower the signal. The essentials: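 Signal from IL-1a ELISA, taken 24 h after chemical dosing of human bronchial epithelial cells, is compared with DMSO as baseline using bidirectional curve fitting.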

Read-out in assay [5]: Monocyte Chemoattractant Protein-1 (MCP1), CCL2 (gene 6347)
Kind of assay: BSK_3C_MCP1: BioMAP Diversity Plus: 3C Assay for Monocyte Chemoattractant Protein-1 (MCP1) Biomarker Activity (AID 2283017). Particulars: primary human endothelial cells (HUVEC); actives raise or lower the signal. The essentials:
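ELISA read-out of MCP-1 from human umbilical vein endothelial cell cultures harvested 24 h post-dosing. Gain or loss of signal was fitted relative to DMSO.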

Read-out in assay [6]: Monocyte Chemoattractant Protein-1 (MCP1), CCL2 (gene 6347)
The assay can be described thus: BSK_4H_MCP1: BioMAP Diversity Plus: 4H Assay for Monocyte Chemoattractant Protein-1 (MCP1) Biomarker Activity (AID 2283018). Particulars: primary human endothelial cells (HUVEC); actives raise or lower the signal. Put shortly: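 Endothelial cells from umbilical vein were treated with test chemical, then after 24 h MCP-1 levels were quantified by ELISA; endpoint values came from bidirectional fitting with DMSO as baseline of activity.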

Read-out in assay [7]: Human Leukocyte Antigen - DR isotype (HLADR), HLA-DRA (gene 3122)
The assay can be described thus: BSK_3C_HLADR: BioMAP Diversity Plus: 3C Assay for Human Leukocyte Antigen - DR isotype (HLADR) Biomarker Activity (AID 2283019).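 As to outcome: ELISA of cell-surface HLA-DR on HUVEC 24 h after dosing.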 The note with it: primary human endothelial cells (HUVEC); actives raise or lower the signal. Put shortly:
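ELISA readout of surface HLA-DR on human umbilical vein endothelium, taken 24 h after chemical treatment. Gain- and loss-of-signal were both fitted relative to DMSO.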

Read-out in assay [8]: Interleukin-8 (IL8), CXCL8 (gene 3576)
The assay can be described thus: BSK_3C_IL8: BioMAP Diversity Plus: 3C Assay for Interleukin-8 (IL8) Biomarker Activity (AID 2283020). The note with it: primary human endothelial cells (HUVEC); actives raise or lower the signal. The essentials:
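Endothelial primary cells of human umbilical vein origin are dosed with chemical; after 24 h the IL-8 biomarker is measured by ELISA, and concentration–response is fitted in both directions versus DMSO.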

Read-out in assay [9]: Monokine induced gamma interferon (MIG), CXCL9 (gene 4283)
Kind of assay: BSK_3C_MIG: BioMAP Diversity Plus: 3C Assay for Monokine induced gamma interferon (MIG) Biomarker Activity (AID 2283021).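 As to AC50: MIG protein level measured by immunoassay in the treated endothelial cultures.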 The note with it: primary human endothelial cells (HUVEC); actives raise or lower the signal. Put shortly: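 Endothelial primary cells (human umbilical vein) are dosed with test chemical in the 3C system. MIG levels are measured by ELISA at 24 h and fitted in both directions relative to DMSO.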

Assay [10] is described as follows: BSK_3C_SRB: Viability Assessment in the BioMAP Diversity Plus: 3C Assay (AID 2283023).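 Also: fitted both ways against DMSO so a hit may be signal rise or drop.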 Particulars: primary human endothelial cells (HUVEC). Put shortly:
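Absorbance at 560 nm of sulforhodamine B-stained (0.1%) total protein served as a cytotoxicity readout in human umbilical vein endothelial cells, 24 h after chemical treatment. Signal was fitted bidirectionally relative to DMSO.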

Read-out in assay [11]: Matrix Metallopeptidase 1 (MMP1), MMP1 (gene 4312)
Kind of assay: BSK_BE3C_MMP1: BioMAP Diversity Plus: BE3C Assay for Matrix Metallopeptidase 1 (MMP1) Biomarker Activity (AID 2283024). Particulars: primary human bronchial epithelial cells; actives raise or lower the signal. Put shortly: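 MMP1 signal, measured by ELISA after a 24 h chemical exposure of human primary bronchial epithelial cells, is analysed with bidirectional fitting using DMSO as negative control.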

Assay [12] can be described thus: BSK_3C_Vis: BioMAP Diversity Plus: 3C Assay for Morphology Visualization (AID 2283025).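 Also: fitted both ways so gain or loss versus DMSO counts.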 The note with it: primary human endothelial cells (HUVEC). The essentials:
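Morphology read by light microscopy serves as a background control for the multiplexed 3C assay in human umbilical vein endothelial cells, taken 24 h after dosing, with DMSO as the negative control and bidirectional curve fitting.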

Read-out in assay [13]: Pselectin, SELP (gene 6403)
Kind of assay: BSK_4H_Pselectin: BioMAP Diversity Plus: 4H Assay for Pselectin Biomarker Activity (AID 2283026). The note with it: primary human endothelial cells (HUVEC); actives raise or lower the signal. Put shortly: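 Endothelial primary cells (human umbilical vein) are dosed, incubated 24 h, and assayed for surface P-selectin by ELISA; responses in either direction are fitted relative to the DMSO negative control.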

The nature of assay [14]: BSK_4H_SRB: Viability Assessment in the BioMAP Diversity Plus: 4H Assay (AID 2283027).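 Also: cells exposed to compound for 24 h before staining.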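 As to AC50: curves fitted both ways versus DMSO so AC50 may be loss or gain.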 The note with it: primary human endothelial cells (HUVEC). Put shortly:
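HUVEC, 24 h post-dose; 10% TCA fix, 0.1% SRB stain, A560 nm. Total protein = overt cytotoxicity, parallel to biomarker read. Bidirectional fit vs DMSO baseline.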

Assay [15] is described as follows: BSK_BE3C_SRB: Viability Assessment in the BioMAP Diversity Plus: BE3C Assay (AID 2283028). The note with it: primary human bronchial epithelial cells. The essentials: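 Cells (human bronchial epithelial, primary) are treated with chemicals, and after 24 h the parallel cultures are fixed in 10% TCA. These are then stained with 0.1% SRB and read at 560 nm. Gain or loss of signal is fitted relative to DMSO.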

Read-out in assay [16]: Urokinase-type plasminogen activator receptor (uPAR), PLAUR (gene 5329)
Kind of assay: BSK_4H_uPAR: BioMAP Diversity Plus: 4H Assay for Urokinase-type plasminogen activator receptor (uPAR) Biomarker Activity (AID 2283030). The note with it: primary human endothelial cells (HUVEC); actives raise or lower the signal. The essentials: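 Cell-surface uPAR ELISA signal, measured 24 h after dosing human umbilical vein endothelial cells, was analyzed with bidirectional fitting relative to DMSO. Parallel SRB staining of total protein tracked overt cytotoxicity.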

Read-out in assay [17]: Vascular endothelial growth factor receptor 2 (Homo sapiens) (UniProt P35968)
The assay can be described thus: BSK_4H_VEGFRII: BioMAP Diversity Plus: 4H Assay for Vascular endothelial growth factor receptor 2 (VEGFR2) Biomarker Activity (AID 2283031). Particulars: primary human endothelial cells (HUVEC); actives raise or lower the signal. Put shortly: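 ELISA read-out of VEGFRII in primary human umbilical vein endothelium, taken 24 h after chemical treatment. Responses are expressed relative to DMSO, with bidirectional fitting.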

Read-out in assay [18]: Human Leukocyte Antigen - DR isotype (HLADR), HLA-DRA (gene 3122)
Kind of assay: BSK_BE3C_HLADR: BioMAP Diversity Plus: BE3C Assay for Human Leukocyte Antigen - DR isotype (HLADR) Biomarker Activity (AID 2283032). Particulars: primary human bronchial epithelial cells; actives raise or lower the signal. Put shortly:
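Chemicals are dosed onto BE3C bronchial epithelial cultures of human origin and left 24 h. HLA-DR is then measured by ELISA, and the endpoint is fitted in both directions using DMSO as the activity baseline.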

Read-out in assay [19]: Thrombomodulin, THBD (gene 7056)
The assay can be described thus: BSK_3C_Thrombomodulin: BioMAP Diversity Plus: 3C Assay for Thrombomodulin Biomarker Activity (AID 2283029). Particulars: primary human endothelial cells (HUVEC); actives raise or lower the signal. The essentials:
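Endothelial cells from umbilical vein are dosed with test chemical and incubated 24 h. Thrombomodulin is then quantified by ELISA, with DMSO serving as negative control and activity baseline.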

Results filed as inconclusive are left out. Activity calls are given as the source filed them. The calls were made as follows, unless noted: active = hit-call score of the fitted dose curve at least 0.9, where 1 is the maximum; inactive = score below 0.9.

human Vitamin D Receptor (VDR), VDR (gene 7421), sequence (P11473 whole entry, looked up, the tested form may be a part): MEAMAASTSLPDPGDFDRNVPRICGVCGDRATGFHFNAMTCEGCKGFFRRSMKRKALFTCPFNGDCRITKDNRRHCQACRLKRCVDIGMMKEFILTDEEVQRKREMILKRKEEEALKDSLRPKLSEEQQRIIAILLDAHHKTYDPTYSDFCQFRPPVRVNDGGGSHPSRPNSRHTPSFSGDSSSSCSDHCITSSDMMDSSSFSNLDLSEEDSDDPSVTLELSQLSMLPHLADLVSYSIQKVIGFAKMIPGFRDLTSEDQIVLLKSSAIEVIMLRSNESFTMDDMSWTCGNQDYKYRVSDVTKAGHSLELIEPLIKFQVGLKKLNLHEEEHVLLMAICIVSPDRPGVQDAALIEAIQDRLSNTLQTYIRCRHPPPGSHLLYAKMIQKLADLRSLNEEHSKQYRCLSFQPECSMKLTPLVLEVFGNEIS
E-selectin (Homo sapiens), sequence (P16581 whole entry, looked up): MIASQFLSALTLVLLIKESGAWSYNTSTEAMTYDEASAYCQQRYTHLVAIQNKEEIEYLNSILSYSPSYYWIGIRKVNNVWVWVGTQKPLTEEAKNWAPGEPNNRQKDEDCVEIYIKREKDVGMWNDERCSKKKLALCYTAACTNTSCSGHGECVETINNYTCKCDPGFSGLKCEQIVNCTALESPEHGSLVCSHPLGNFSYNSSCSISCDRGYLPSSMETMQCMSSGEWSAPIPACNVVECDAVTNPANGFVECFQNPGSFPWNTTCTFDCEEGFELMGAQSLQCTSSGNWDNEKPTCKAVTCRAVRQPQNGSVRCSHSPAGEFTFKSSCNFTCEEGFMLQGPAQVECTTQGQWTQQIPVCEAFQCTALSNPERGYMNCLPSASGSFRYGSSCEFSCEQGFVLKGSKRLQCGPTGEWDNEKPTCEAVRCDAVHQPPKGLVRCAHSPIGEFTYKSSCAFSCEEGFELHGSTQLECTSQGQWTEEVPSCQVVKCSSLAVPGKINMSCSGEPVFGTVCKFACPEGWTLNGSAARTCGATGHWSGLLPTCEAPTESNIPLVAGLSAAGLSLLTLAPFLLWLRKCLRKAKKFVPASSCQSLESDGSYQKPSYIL

Regarding `CCC(=O)c1ccccc1`, the result in [1] and in assay [2] was inactive.
Regarding `CC(C)(C)c1cc(O)ccc1O`, the compound was called inactive in [1], in assay [4], in [6], in assay [8], in assay [10] and in assay [15]. Also, the outcome in assay [16] and in assay [17] was inactive. In addition, the AC50 in assay [3] is 31.8 µM (active); in assay [5], 35.2 µM (active); in assay [7], 32.4 µM (active); in [9], 37 µM (active); in assay [11] it was 8.5 µM (active); in [12] it was 39 µM (active). Further, the AC50 in [13] is 20 µM (active); in assay [14] it was 28.1 µM (active); in assay [18], 18.3 µM (active).
On to `CC(=O)OC(c1ccccc1)C(Cl)(Cl)Cl` (stereo unspecified), for which the outcome in assay [1], in assay [3], in assay [4], in [5], in assay [6] and in assay [7] was inactive. Moreover, the outcome in [8], in [9], in assay [10], in assay [11], in assay [13] and in [14] was inactive. Besides, the result in [15], in [16], in assay [17] and in assay [18] was inactive.
As for `CCOC(=O)Nc1cccc(OC(=O)Nc2ccccc2)c1`, the compound was classed as inactive in assay [1] and in [2].
With `C=CC(=O)N(C)C`, the compound was classed as inactive in assay [1] and in [2].
`ClC1(Cl)C2(Cl)C3(Cl)C4(Cl)C(Cl)(Cl)C5(Cl)C3(Cl)C1(Cl)C5(Cl)C24Cl` (stereo unspecified): the result in [3], in assay [4], in assay [5], in [6], in assay [7] and in assay [8] was inactive. The outcome in assay [9], in assay [2], in assay [10], in assay [11], in [12] and in assay [13] was inactive. Moreover, the outcome in [14], in assay [15], in assay [19], in assay [16], in assay [17] and in assay [18] was inactive.
For the compound `CCSC(C)CC1CC(=O)C(C(CC)=NOC/C=C/Cl)=C(O)C1` (stereo unspecified), the compound was called inactive in [1], in [3], in assay [4], in [5], in assay [6] and in assay [7]. In addition, the result in assay [8], in assay [9], in assay [10], in [11], in assay [12] and in [13] was inactive. Also, the outcome in assay [14], in assay [15], in assay [19], in assay [16], in assay [17] and in assay [18] was inactive.
Turning to `C[C@H]1O[C@@H](O[C@H]2[C@@H](O)C[C@H](O[C@H]3[C@@H](O)C[C@H](O[C@H]4CC[C@@]5(C)[C@H](CC[C@@H]6[C@@H]5CC[C@]5(C)[C@@H](C7=CC(=O)OC7)CC[C@]65O)C4)O[C@@H]3C)O[C@@H]2C)C[C@H](O)[C@@H]1O`, the compound was classed as inactive in assay [1] and in assay [2].
As for `OCc1ccco1`, the result in [3], in assay [4], in assay [5], in [6], in assay [7] and in assay [8] was inactive. Further, the result in [9], in assay [2], in assay [10], in [11], in assay [12] and in assay [13] was inactive. Besides, the result in assay [14], in [15], in assay [19], in assay [16], in assay [17] and in [18] was inactive.
`Clc1ccc(C2(Cn3cncn3)CC(Br)CO2)c(Cl)c1` (stereo unspecified): the call in [1] and in assay [2] was inactive.
In the case of `C=CC#N`, the result in [1] and in assay [2] was inactive.
In the case of `COC[C@H](C)N(C(=O)CCl)c1c(C)csc1C`, the result in assay [3], in [4], in assay [5], in [6], in [7] and in assay [8] was inactive. The outcome in assay [9], in assay [10], in assay [11], in [12], in assay [13] and in [14] was inactive. The outcome in assay [15], in assay [16], in assay [17] and in assay [18] was inactive.
`OCC(O)CCl` (stereo unspecified): in [2], the compound was called inactive.
